The record followed here is ChEMBL document CHEMBL1961873, “Compounds: GSK PKIS; Assays: Nanosyn kinase panel” (2012).

Broadly, the inhibition is the relative decrease from the control value, in per cent.
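Further: reported figures are mean percent inhibition of PIM1 kinase activity.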

Sequence of Serine/threonine-protein kinase pim-1 (Homo sapiens) (P11309 whole entry, looked up): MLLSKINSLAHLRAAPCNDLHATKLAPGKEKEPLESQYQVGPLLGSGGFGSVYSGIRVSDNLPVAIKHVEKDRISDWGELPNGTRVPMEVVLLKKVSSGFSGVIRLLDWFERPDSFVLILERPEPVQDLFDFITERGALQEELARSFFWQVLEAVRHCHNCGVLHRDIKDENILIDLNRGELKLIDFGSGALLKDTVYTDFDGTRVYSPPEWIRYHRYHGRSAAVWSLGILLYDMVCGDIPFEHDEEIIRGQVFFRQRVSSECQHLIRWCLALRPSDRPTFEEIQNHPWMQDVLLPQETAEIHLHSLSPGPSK

The experiment addresses Serine/threonine-protein kinase pim-1 (Homo sapiens) (UniProt P11309). Particulars: at 1 µM.
In the case of `CCS(=O)(=O)c1ccc(OC)c(Nc2ncc(-c3cccc(-c4ccccc4F)c3)o2)c1`, the inhibition was found to be 5.63%.

For the compound `C/C(Nc1ccc(S(N)(=O)=O)cc1)=C1/C(=O)Nc2ccccc21`, the inhibition was determined as 2.86%.

For `CN(C)CCOc1ccc(-c2cc(-c3ccc4c(c3)CCC4=NO)c(-c3ccncc3)o2)cc1`, the inhibition was 0.18%.

For the compound `CCc1cccc(CC)c1/C=C/c1cncc(C(=O)NC)c1`, the inhibition stood at 1.26%.

Take `COc1ccc2cc(-c3c(-c4ccncc4)nc(-c4ccc(S(C)(=O)=O)cc4C)n3C)ccc2c1`: the inhibition was 2.08%.

In the case of `CCS(=O)(=O)c1ccc(OC)c(Nc2ncc(-c3ccccc3Cl)o2)c1`, the inhibition is 1.67%.

Turning to `COc1cc2ncn(-c3cc(OCCc4ccccc4)c(C(N)=O)s3)c2cc1OC`, the inhibition is -0.29%.

Consider `CN1CCN(CCCNc2nc3ccc(Oc4ccc(NC(=O)Nc5cc(C(F)(F)F)ccc5F)cc4)cc3[nH]2)CC1`, for which the inhibition amounted to 0.87%.

As for `Cc1ccc(NC(=O)c2ccoc2)cc1-c1ccc(C(=O)NCC2CC2)cc1`, the inhibition is 0.47%.

Turning to `COc1ccc2cc(-c3c(-c4ccncc4)nc(-c4ccc([S+](C)[O-])cc4C)n3C)ccc2c1` (centres undefined), the inhibition came out at 0.72%.

On to `O=C(NCC1CC1)c1ccc(-c2cccc(C(=O)NC3CC3)c2)cc1`, for which the inhibition worked out at 0.34%.

Consider `O=C(Nc1n[nH]c2cc(-c3cc(F)ccc3F)ccc12)C1CC1`, for which the inhibition is 1.3%.

Regarding `COc1cc(N2CCN(C(C)C)CC2)ccc1Nc1nc(Nc2ccc(F)cc2C(=O)NC[C@@H](O)CO)c2cc[nH]c2n1`, the inhibition came to 1.79%.

On to `NC(=O)c1cc(-c2ccncc2)cc(-c2ccccc2)c1N`, for which the inhibition came to 1.24%.

As for `Fc1ccc(-c2ncn(C3CCNCC3)c2-c2ccnc(Oc3ccc4c(c3)OCO4)n2)cc1`, the inhibition turned out to be 2.07%.

Consider `FC(F)(F)c1cccc(Nc2nccc(-c3cnn4nc(-c5ccccc5)ccc34)n2)c1`, for which the inhibition was -0.68%.

With `COc1cc2ncn(-c3cc(OCc4ccccc4C(F)(F)F)c(C(C)=O)s3)c2cc1OC`, the inhibition came to 0.89%.

On to `Fc1ccc(-c2ncn(CCCN3CCOCC3)c2-c2ccncc2)cc1`, for which the inhibition was -0.27%.

Take `NS(=O)(=O)c1ccc(Nc2cc(-c3ccc(O)c(F)c3)n[nH]2)cc1`: the inhibition amounted to 0.95%.

As to `CN(C)CCCNc1nccc(-c2c(-c3ccc(F)cc3)nn3cc(C(F)(F)F)ccc23)n1`, the inhibition was determined as 1.32%.

Turning to `Fc1ccc(-c2c(-c3ccncc3)nc3n2CCS3)cc1`, the inhibition came out at 0.06%.

As to `O=C(Nc1n[nH]c2nc(-c3ccco3)ccc12)C1CC1`, the inhibition amounted to 0.54%.

For the compound `C[C@@H](Oc1cc(-n2cnc3ccc(OCC4CCN(C)CC4)cc32)sc1C(N)=O)c1ccccc1Cl`, the inhibition stood at 70%.

For `c1ccc(-c2n[nH]cc2-c2ccnc(-c3ccc(OCCN4CCOCC4)cc3)c2)nc1`, the inhibition was 1.87%.

With `O=C1Nc2ccccc2/C1=C/Nc1ccc(-n2cncn2)cc1`, the inhibition was 0.68%.

As to `c1ccc(Oc2ccc(Nc3ncc(-c4ccccc4)o3)cc2)cc1`, the inhibition was 0.21%.

Regarding `CCN(CC)Cc1ccc(Nc2nccc(-c3cnn4ncccc34)n2)cc1`, the inhibition was 23%.

`Cc1ccc(C(=O)NC(C)C)cc1-c1ccc(C(=O)NCC2CC2)cc1`: the inhibition amounted to 0.56%.

In the case of `COc1cc2ncn(-c3cc(OCc4cccs4)c(C(N)=O)s3)c2cc1OC`, the inhibition came out at 2.01%.

For the compound `O=C(Nc1ccc(Oc2ccc3[nH]c(NC(=O)c4ccccc4)nc3c2)cc1)Nc1cc(C(F)(F)F)ccc1F`, the inhibition came out at 0.07%.

On to `COc1ccc(-c2ccc3c(NC(=O)C4CC4)n[nH]c3n2)cc1`, for which the inhibition was -0.78%.

Turning to `COc1cc(Nc2ncc3c(C)nc(-c4cccc(C(F)(F)F)c4)n3n2)cc(OC)c1OC`, the inhibition worked out at 2%.

Regarding `Fc1ccc(-c2ncn(C3CCNCC3)c2-c2ccnc(Oc3ccc(F)c(F)c3)n2)cc1`, the inhibition was -0.52%.

Consider `NS(=O)(=O)c1ccc(N/N=C2\C(=O)Nc3ccc(C(=O)NCCCn4ccnc4)cc32)cc1`, for which the inhibition was found to be 15.6%.
